Source: publication PMC8384837, “Expanding the binding specificity for RNA recognition by a PUF domain”

How the values were obtained:
Assay in all cases: yeast three-hybrid, YBZ-1, SC-Leu-His + 0.5 mM 3-AT, 4 days
Details in all cases: tags: N-Gal4 AD-HA kept; label: inside an RPR1-promoter hybrid RNA with tandem MS2 sites; ssRNA
PUM1 PUF domain R3-YRW = PUM1 PUF domain R3-YRW (Homo sapiens, UniProt Q14671 828-1176, C935Y;Q939W)
Summary of the method: (§1)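 Matching RNA elements and Pumilio-1 PUF domain libraries, randomized at the three base-contacting residues of every repeat, were co-expressed from a centromeric plasmid in strain YBZ-1 (LexA–MS2 coat fusion, HIS3 reporter). The repeat regions were PCR-amplified and Illumina-sequenced from cells grown four days on SC-Leu (input) or SC-Leu-His + 0.5 mM 3-AT (selection). The interaction score is the log change in variant frequency from input to selection. It is computed in log2, with a pseudocount of 1 for absent variants.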

PUM1 PUF domain R6-WHR = molecular target: T1, PUM1 PUF domain R6-WHR (Homo sapiens, UniProt Q14671 828-1176, N1043W;Y1044H;Q1047R)
T1 sequence: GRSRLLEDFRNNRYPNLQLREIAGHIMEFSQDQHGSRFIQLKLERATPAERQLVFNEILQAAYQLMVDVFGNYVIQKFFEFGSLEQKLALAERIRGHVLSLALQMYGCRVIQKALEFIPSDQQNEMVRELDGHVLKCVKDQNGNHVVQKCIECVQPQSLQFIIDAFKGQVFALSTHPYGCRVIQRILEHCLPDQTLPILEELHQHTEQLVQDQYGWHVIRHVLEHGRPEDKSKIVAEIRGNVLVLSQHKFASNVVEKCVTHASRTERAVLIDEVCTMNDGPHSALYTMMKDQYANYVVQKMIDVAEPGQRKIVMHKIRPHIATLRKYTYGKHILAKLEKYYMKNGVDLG
Summary of the method: as §1

PUM1 PUF domain R5-SVV = PUM1 PUF domain R5-SVV (Homo sapiens, UniProt Q14671 828-1176, C1007S;R1008V;Q1011V)
Summary of the method: as §1

PUM1 PUF domain R3-CRI = PUM1 PUF domain R3-CRI (Homo sapiens, UniProt Q14671 828-1176, Q939I)
Summary of the method: as §1

PUM1 PUF domain R3-TRT = PUM1 PUF domain R3-TRT (Homo sapiens, UniProt Q14671 828-1176, C935T;Q939T)
Summary of the method: as §1

PUM1 PUF domain R2-SIP = PUM1 PUF domain R2-SIP (Homo sapiens, UniProt Q14671 828-1176, N899S;Y900I;Q903P)
Summary of the method: as §1

PUM1 PUF domain R1-RKL = PUM1 PUF domain R1-RKL (Homo sapiens, UniProt Q14671 828-1176, S863R;R864K;Q867L)
Summary of the method: as §1

PUM1 PUF domain R1-KWS = PUM1 PUF domain R1-KWS (Homo sapiens, UniProt Q14671 828-1176, S863K;R864W;Q867S)
Summary of the method: as §1

PUM1 PUF domain R5-DFS = PUM1 PUF domain R5-DFS (Homo sapiens, UniProt Q14671 828-1176, C1007D;R1008F;Q1011S)
Summary of the method: as §1

GGCUAGAACUAGUGGAUCCCCCGGCGCCCGGCGGCUCGAGCCCGGGUAAGUGUAAGUAGUCUGCAUGCCGCCGGGCGCCAUGCCUGCAGGUCGACUCUAGAAAACAUG
binding signal (PUM1 PUF domain R3-YRW): 4.4 log2 enrichment (interaction score)

GGCUAGAACUAGUGGAUCCCCCGGCGCCCGGCGGCUCGAGCCCGGGUAAGUGUAAAUAGUCUGCAUGCCGCCGGGCGCCAUGCCUGCAGGUCGACUCUAGAAAACAUG
binding signal (PUM1 PUF domain R6-WHR): 3.96 log2 enrichment (interaction score) | binding signal (PUM1 PUF domain R5-SVV): 0.43 log2 enrichment (interaction score) | binding signal (PUM1 PUF domain R3-CRI): 3.93 log2 enrichment (interaction score) | binding signal (PUM1 PUF domain R3-TRT): 4.01 log2 enrichment (interaction score)

GGCUAGAACUAGUGGAUCCCCCGGCGCCCGGCGGCUCGAGCCCGGGUAAGUGUAAAGAGUCUGCAUGCCGCCGGGCGCCAUGCCUGCAGGUCGACUCUAGAAAACAUG
binding signal (PUM1 PUF domain R2-SIP): 3.71 log2 enrichment (interaction score)

GGCUAGAACUAGUGGAUCCCCCGGCGCCCGGCGGCUCGAGCCCGGGUAAGUGUGAAUAGUCUGCAUGCCGCCGGGCGCCAUGCCUGCAGGUCGACUCUAGAAAACAUG
binding signal (PUM1 PUF domain R5-SVV): 3.44 log2 enrichment (interaction score)

GGCUAGAACUAGUGGAUCCCCCGGCGCCCGGCGGCUCGAGCCCGGGUAAGUGUAAAUUGUCUGCAUGCCGCCGGGCGCCAUGCCUGCAGGUCGACUCUAGAAAACAUG
binding signal (PUM1 PUF domain R1-RKL): 2.52 log2 enrichment (interaction score) | binding signal (PUM1 PUF domain R1-KWS): 3.62 log2 enrichment (interaction score)

GGCUAGAACUAGUGGAUCCCCCGGCGCCCGGCGGCUCGAGCCCGGGUAAGUGUUAAUAGUCUGCAUGCCGCCGGGCGCCAUGCCUGCAGGUCGACUCUAGAAAACAUG
binding signal (PUM1 PUF domain R5-DFS): 5.63 log2 enrichment (interaction score)

GGCUAGAACUAGUGGAUCCCCCGGCGCCCGGCGGCUCGAGCCCGGGUAAGUGUAAUUAGUCUGCAUGCCGCCGGGCGCCAUGCCUGCAGGUCGACUCUAGAAAACAUG
binding signal (PUM1 PUF domain R3-TRT): 1.8 log2 enrichment (interaction score)

GGCUAGAACUAGUGGAUCCCCCGGCGCCCGGCGGCUCGAGCCCGGGUAAGUGUAAAUCGUCUGCAUGCCGCCGGGCGCCAUGCCUGCAGGUCGACUCUAGAAAACAUG
binding signal (PUM1 PUF domain R1-KWS): 3.87 log2 enrichment (interaction score)
